CHX counter – Cycloheximide Counterscreen for Small Molecule Inhibitors of Shiga Toxin; cell reporter, cycloheximide protein synthesis inhibition counterscreen; max response, %; 300,000 compounds, 12% hits; AID 2314, 2010; in the data active means max response mostly above about 13%, no sharp cut-off; inactive means mostly below about 14%; further: read at 38.3 µM for the half of the compounds with a filed dose; 0% is about no effect
Pf growth 48h – Primary qHTS for delayed death inhibitors of the malarial parasite plastid, 48 hour incubation; Potency, µM (highest dose often 28.7 µM), for the others: top-dose activity change, negative = inhibition, usual class: inhibitors; P. falciparum luciferase growth in erythrocytes, 48 h; 310,000 compounds, 5.9% hits; further: potency means the concentration at half of the fitted maximal effect; on the % scale 0 is the no-effect control and ±100 the full control effect
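Compounds are pin-transferred into medium, infected erythrocytes (2% hematocrit, 0.1% parasitemia final) are added, and plates sit one parasite generation at 37 C in 5% CO2. Detection reagent is then added and luminescence measured.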
Shiga inhibitor – A qHTS for Small Molecule Inhibitors of Shiga Toxin | Vero cells, Shiga toxin protein synthesis inhibition reporter | inhibition, % at 38.7 µM | 290,000 compounds, 9.2% hits | AID 2315, 2010; in the data active means inhibition mostly above about 28%, no sharp cut-off; inactive means mostly below about 43%; further: 0% is about no effect
NS1 function inh – qHTS Assay for Inhibitors of Influenza NS1 Protein Function; 270,000 compounds, 0.4% hits; Potency, µM (doses to about 46.1 µM), for the others: at the highest dose activity, positive = more growth; AID 2326, 2010; calls by dose curve; further: potency means the concentration at half of the fitted maximal effect; actives are rising curves; nearly all actives have a fitted effect of over 50% in size
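In this qHTS, NS1 from influenza A is expressed in budding yeast, where it slows growth. Cells are switched from glucose to 2% galactose medium (pH 6.0, -URA), treated with compound, and growth recovery is read at OD600.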
SARS PLpro yeast – qHTS of Yeast-based Assay for SARS-CoV PLP; S. cerevisiae expressing SARS-CoV PLpro, growth rescue; Potency, µM (titrated, usually from 32.9 µM), inactives show top-dose activity, positive = growth rescue, most hits filed as activators; 330,000 compounds, 0.19% hits; AID 485353, 2010; calls by dose curve; further: potency means the concentration at half of the fitted maximal effect; 0% is about no effect; nearly all actives have a fitted effect of over 55% in size
Pf growth 96h – Primary qHTS for delayed death inhibitors of the malarial parasite plastid, 96 hour incubation. P. falciparum luciferase reporter growth, 96 h. Potency, µM (doses to about 28.7 µM), inactives show at the highest dose activity change, negative = inhibition, actives largely listed as inhibitors. 320,000 compounds, 6.9% hits; further: potency means the concentration at half of the fitted maximal effect; on the % scale 0 is the no-effect control and ±100 the full control effect
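Parasite growth measured via integrated firefly luciferase reporter in P. falciparum. Infected erythrocytes at 2% hematocrit, 0.05% parasitemia final were treated 96 hours at 37 C under 5% CO2, and luminescence was read.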
An asterisk follows results filed as active; i = inactive; u = inconclusive; x = no result given. In the library only some 21% were active in any assay of this set; here they are far more common. Unless noted, the call rests on the fitted dose curve; in most records, active means well fitted inhibition curve with a large enough effect; inconclusive means small, poorly fitted or top-dose-only effect, or another doubt; inactive means no such curve, though single readings can be large or run the other way.

SMILES | CHX counter | Pf growth 48h | Shiga inhibitor | NS1 function inh | SARS PLpro yeast | Pf growth 96h
O=[N+]([O-])c1ccc(Cl)c(/C=N/n2c(-c3ccncc3)n[nH]c2=S)c1 | -0.7 | -9.1% | -7.8 | 3.6% | -2.3% | -3.6%
CCN(CCNC(=O)C1CCCN(Cc2nc(-c3ccc(OC)cc3)oc2C)C1)c1ccccc1 (configuration not stated) | 29.1 | 5.22µM* | 29.6 | -15.4% | 4.4% | -7.0%
O=C(c1ccco1)n1nc(NCc2ccccc2)nc1NCc1ccccc1 | 9.9* | -16.3% | 37.2* | -48.3% | -2.7% | -25.5%
O=C(COc1ccc2ccc(=O)oc2c1)Nc1ccc2c(c1)OCCO2 | 13.3* | 7.2% | 9.3 | u | -1.3% | 3.8%
COc1ccc(Br)cc1C(=O)Nc1ccc(O)cc1 | 17.3* | 21.7% | 41.1* | -36.7% | -7.9% | x
CC1CCCN(S(=O)(=O)c2ccc(S(=O)(=O)NC(C)c3cccs3)cc2)C1 (configuration not stated) | 0.4 | x | 20.4 | 9.0% | 8.9% | -7.9%
O=[N+]([O-])c1ccc(COc2cccc(CNc3ccc(F)cc3)c2)cc1 | 34.5* | 5.6% | 37.2* | 18.6% | 1.8% | -77.5%
Cc1cccc2c1-c1sc(C(=O)Nc3nccs3)cc1CO2 | 66.2* | x | 118.4* | 1.5% | -19.0% | 8.28µM*
COc1ccc(C(=O)COC(=O)c2ccn(C)n2)cc1 | 42.4* | 71.1% | 104.3* | -4.4% | -3.3% | 2.2%
Clc1cccc(-c2cc3nc4c(c(N5CCOCC5)n3n2)CCCC4)c1 | 21.9* | u | 46.2 | -67.6% | -21.0% | x
COc1ccc(OC)c(NS(=O)(=O)c2c(C)nc3sccn3c2=O)c1 | -4.3 | -14.7% | -4.0 | -17.3% | -7.1% | 26.4%
O=C(Nc1ccc(Cl)c(S(=O)(=O)N2CCOCC2)c1)C1CCCC1 | x | x | x | x | 6.9% | x
O=C(/C=C/c1cccnc1)/C=C/c1cccnc1 | -9.0 | u | -24.0 | -75.8% | -6.9% | u
Cc1ccc(NC(=O)CN(C)C(=O)/C=C/c2ccc3c(c2)OCO3)cc1 | x | -5.0% | x | x | 2.8% | -12.6%
Cc1cc2c(cc1C)CSC(c1c(O)ccc3ccccc13)SC2 | -1.8 | 11.7µM* | -12.0 | -30.8% | -53.6% | x
O=C(OC1CCOC1=O)c1ccc(Cl)c(S(=O)(=O)N2CCOCC2)c1 (configuration not stated) | x | 3.3% | x | x | 13.2% | -25.1%
CSC(=NC#N)N1CCN(c2ccc(Cl)cc2)CC1 | 27.8* | 8.7% | 47.3* | -29.7% | -24.2% | 30.7%
O=C(Nc1ccccc1)NN(C(=O)CCl)c1ccccc1 | 14.4 | 13.1µM* | 24.1 | 10.5% | 22.4% | u
COc1cc(C(C)C)c2c(c1)S(=O)(=O)N(COc1cc(=O)n3cccc(OCCN4CCCCC4)c3n1)C2=O | -8.6 | x | -17.0 | x | x | x
COc1cccc(/C=C/C(=O)Nc2cc(S(=O)(=O)N3CCOCC3)ccc2OC)c1 | x | -13.7% | x | x | 2.4% | 30.8%
CC(C)[C@H](NC(=O)c1ccc(C(C)(C)C)cc1)C(=O)N1CCN(Cc2ccc3c(c2)OCO3)CC1 | x | x | x | x | -8.9% | x
COc1ccc(CN(C)CC2CCCN(CCc3ccc(F)cc3)C2)cc1OC (configuration not stated) | -2.7 | u | -12.4 | 23.9% | 19.7% | 4.65µM*
C/C(=N\NC(=O)c1ccccc1F)c1ccc(C#N)cc1 | 37.5* | 175.7% | 128.6* | -7.1% | -1.8% | 171.6%
O=C(N/N=C/c1ccc(OC(=O)c2ccc3c(c2)OCO3)cc1)c1cncc(Br)c1 | -1.6 | 16.4% | -9.0 | 5.5% | 11.2% | -4.0%
Cc1nn(-c2ccccc2)c(C)c1C(=O)Oc1ccccc1 | 35.5* | 51.0% | 58.5* | -32.0% | -1.5% | 53.6%
SMILES | CHX counter | Pf growth 48h | Shiga inhibitor | NS1 function inh | SARS PLpro yeast | Pf growth 96h
N#C/C(C(=O)Oc1ccccc1)=C1\C=CC=CN1 | 44.0* | 250.0% | 59.9* | -13.9% | 5.7% | i
Oc1ccccc1C1CCCCC1c1ccccc1 (configuration not stated) | 1.9 | 7.38µM* | -9.1 | -41.6% | -12.3% | u
Cc1cc(N2CCN(C)CC2)ccc1NC(=O)c1cccc(S(=O)(=O)N2CCc3ccccc3C2)c1 | -10.4 | u | -42.4 | -0.3% | -4.9% | 10.4µM*
O=C(O)c1ccc(CNS(=O)(=O)c2ccc3ccccc3c2)cc1 | 29.7 | -20.3% | 54.7* | -9.1% | 2.0% | -13.1%
COc1ccc(NC(=O)COC(=O)CCNS(=O)(=O)c2ccc(Cl)cc2)cc1 | -1.7 | 57.4% | -9.2 | -5.2% | -1.5% | 31.2%
CCn1c(=O)cc(SCC(=O)NCc2ccc(C)o2)c2ccccc21 | -4.2 | x | -9.3 | -5.6% | 4.4% | 11.7µM*
Nc1cc(C(=O)N/N=C/c2cccc([N+](=O)[O-])c2)n[nH]c1=O | -1.9 | 1.9% | -1.4 | -3.6% | 1.2% | 5.5%
Cc1ccc(Sc2ccc(NC(=O)CCl)cc2)c(C)c1 | -3.5 | 8.28µM* | -0.2 | x | -16.9% | u
Cc1cc(C(=O)CSc2nnnn2C)c(C)n1-c1ccc2c(c1)OCCO2 | 37.5* | 1.4% | 142.4* | 4.1% | -13.7% | x
CC(c1nccs1)N(C)c1nc2nonc2nc1NC1CC1 (configuration not stated) | 0.4 | 8.2% | -8.9 | 0.7% | -0.7% | 0.0%
COc1cc(Cl)c(C)cc1NC(=O)c1ccc2c(SCC(=O)O)c3c(nc2c1)CCCC3 | -2.6 | u | 17.7 | x | -1.0% | 31.6%
COc1cccc(/C=C2\SC(=S)N(CCCC(=O)N3CCCC3)C2=O)c1 | 3.2 | 13.1µM* | 2.4 | -19.5% | 0.0% | 4.15µM*
CC(=O)N1CCN(c2ccc([N+](=O)[O-])cc2)CC1 | -4.0 | u | -13.1 | -1.7% | -1.0% | 179.2%
CC(C)(C)OC(=O)C[C@H]1C/C=C\C[C@H](CC(=O)NCCO)C(=O)NC[C@@H](c2ccccc2)OC1=O | x | x | x | x | 0.7% | x
CC(C)(C)c1cc(CN2CCN(CCO)CC2)cc(C(C)(C)C)c1O | -5.3 | 3.8% | -5.0 | -7.7% | -32.4% | u
COc1ccc(S(=O)(=O)N2CCN(C(=O)c3c(C)nn(-c4ccccc4)c3C)CC2)cc1 | x | 10.4µM* | x | x | 3.6% | 8.28µM*

Screening data as filed in PubChem.
